Gal4-VP16 FLuc – counter-screen for ROR gamma inhibitors: Gal4-VP16 reporter | Drosophila S2 Gal4-VP16 UAS-luciferase, luminescence, 20 h | Potency, µM (top dose mostly 53.6 µM), inactives show at the top dose activity, negative = inhibition, most hits filed as inhibitors | 310,000 tested, 3.5% active;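 further: Gal4-VP16 expression switched on by copper sulfate through the metallothionein promoter; nearly all actives have a fitted effect of over 50% in size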
NPSR antag – antagonists of human neuropeptide S receptor cAMP signaling; Q6W5P4; CHO-NPSR cells, cAMP TR-FRET, antagonist mode; Potency, µM (highest dose often 38.3 µM), inactives show top-dose activity change, negative = inhibition, usual class: inhibitors; 220,000 tested, 1% active; AID 1461; further: nearly all actives have a fitted effect of over 50% in size
B2AR arrestin – agonists driving beta-arrestin recruitment to human beta2-adrenergic receptor; P07550; beta-arrestin recruitment to beta2AR, cell-based reporter; Potency, µM (series often up to 46.1 µM), inactives show at the highest dose activation, usual class: activators; 330,000 tested, 0.02% active;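 further: 0% = DMSO controls and full agonism = EC100 isoproterenol or metaproterenol; nearly all actives have a fitted effect of over 65% in size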
RORgamma inh – ROR gamma (mouse) transcription inhibition. P51450. Drosophila S2 Gal4-RORgamma UAS-luciferase reporter, 20 h. Potency, µM (series often up to 53.6 µM), for the others: at the highest dose activity change, negative = inhibition, hits mostly inhibitors. 310,000 tested, 5.4% active; further: nearly all actives have a fitted effect of over 60% in size
Target sequence (P51450 whole entry, looked up, the tested form may be a part): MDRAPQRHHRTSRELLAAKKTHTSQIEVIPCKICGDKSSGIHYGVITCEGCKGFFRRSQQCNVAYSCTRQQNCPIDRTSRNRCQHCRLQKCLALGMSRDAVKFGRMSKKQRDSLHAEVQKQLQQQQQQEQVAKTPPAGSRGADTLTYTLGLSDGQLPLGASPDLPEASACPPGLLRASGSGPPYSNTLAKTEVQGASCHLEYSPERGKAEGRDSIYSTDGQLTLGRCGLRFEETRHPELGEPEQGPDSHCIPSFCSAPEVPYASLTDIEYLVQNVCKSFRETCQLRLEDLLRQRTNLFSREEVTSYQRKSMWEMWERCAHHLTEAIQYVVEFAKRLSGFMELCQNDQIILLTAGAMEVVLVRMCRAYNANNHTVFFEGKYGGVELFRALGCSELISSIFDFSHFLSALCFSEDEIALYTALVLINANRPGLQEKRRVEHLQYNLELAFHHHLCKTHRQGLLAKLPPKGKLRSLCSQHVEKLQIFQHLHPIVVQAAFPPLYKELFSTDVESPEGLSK
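A Gal4/UAS one-hybrid system in insect cells: metallothionein-promoter Gal4–ROR gamma fusion plus Photinus luciferase reporter. Copper sulfate 700 uM final, 20 hr ambient incubation, luminescent detection after 10 min with reagent.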
The depositor's hits bear a star; ? = inconclusive; / = not tested or not shown; [ ] = remark or other dose. Rows were chosen to be rich in hits. Some 5.7% of all compounds tested hit in one or more screens of this group. The call rests on the fitted dose curve; in most records, active means well fitted curve in the direction sought with a large enough effect; inconclusive means small, poorly fitted or top-dose-only effect, or another doubt; inactive means no such curve, though single readings can be large; an effect the other way counts as inactive or inconclusive. Unless noted, on the % scale 0 is the no-effect control and ±100 the full control effect; potency means the concentration at half of the fitted maximal effect.

SMILES	Gal4-VP16 FLuc	NPSR antag	B2AR arrestin	RORgamma inh
O=C(Nc1nccs1)c1cc(Cl)nc2ccccc12	?	7%	-1%	18µM*
Cc1cc(C(=O)NC2CCCc3c2cnn3-c2ccc(C)c(C)c2)n(C)n1 (stereo not drawn)	0.0079µM*	/	-1%	?
COCCN(CC(=O)Nc1ccccc1C(F)(F)F)C(=O)c1ccc(-n2cccn2)cc1	/	/	-1%	/
Oc1c(CN2CCCCC2)cc(COCc2ccccc2)c2cccnc12	0.0089µM*	?	?	0.32µM*
Oc1ccc(Br)cc1/C=N/NC(=S)NCCc1ccccc1	16µM*	/	0%	16µM*
O=C(N/N=C\c1cc(Br)cs1)C1COc2ccccc2O1 (stereo not drawn)	?	?	0%	10µM*
CCOc1ccc(C(Nc2cccnc2)c2cc(Cl)c3cccnc3c2O)cc1 (stereo not drawn)	?	4%	12%	5.6µM*
Cc1c(C(=O)c2ccc([N+](=O)[O-])cc2)c(=O)n(C)c(=O)n1C	-4%	8%	0%	0%
CC(=O)c1cccc(NC(=O)CC2S/C(=N/N=C/c3cccs3)NC2=O)c1 (stereo not drawn)	-3%	3%	0%	?
Cc1cccc(NC(=S)NC(=O)CCc2ccccc2)c1C	?	?	3%	2.5µM*
O=C(Nc1nccs1)c1ccc(COc2c(F)c(F)cc(F)c2F)cc1	-13%	/	0%	11µM*
CCCCCCc1cc2cc(S(=O)(=O)c3ccc(Cl)cc3)c(=O)oc2cc1O	20µM*	-51%	-3%	?
CCCC12CN3CCN(CC(C3)/C1=N\NC(=O)Nc1ccccc1)C2	-3%	11%	-1%	-5%
N/C(=N\OC(=O)c1cc(Cl)ccc1Cl)c1ccccn1	14µM*	-23%	0%	-87%
Oc1ccc(-c2nc(=S)[nH][nH]2)cc1	-12%	-23%[46.1 µM]	0%	?
O=C(N/N=C/c1cccs1)c1cccc(NC(=O)c2ccccc2Cl)c1	14µM*	-16%[46.1 µM]	-1%	?
CCc1ccc(Nc2n[n+](-c3ccccc3)c(-c3c(Cl)cccc3Cl)s2)cc1	?	/	0%	11µM*
Cc1nc(CN2CCN(Cc3nc(C(c4ccccc4)c4ccccc4)no3)CC2)cs1	-10%	24%	0%	-9%
O=C1CC[C@H](C(=O)N[C@@H]2C[C@H]2c2ccccc2)N1	8%	/	/	40%
CN(c1nccc(=O)[nH]1)C1CCN(c2nc3ccccc3n2Cc2ccc(F)cc2)CC1	5%	/	/	33%
O=C1C=C(c2ccccc2)C(=O)N1Nc1ccccc1	5µM*	13µM*	7%	4.5µM*
Brc1ccc(-n2cc(-c3ccccc3)c3c(NN4CCOCC4)ncnc32)cc1	?	?	0%	6.3µM*
Cn1cccc1/C=N/NC(=O)c1cccs1	?	/	0%	?
Cc1nc(NC(=O)c2ccccc2)sc1C	-16%	/	-1%	?
Fc1ccccc1/C=N/Nc1ncnc2ccccc12	4.5µM*	-17%	?	2.8µM*
SMILES	Gal4-VP16 FLuc	NPSR antag	B2AR arrestin	RORgamma inh
CCCCCC(=O)/C=C/[C@@H]1[C@@H](C/C=C\CCCC(=O)O)[C@@H](O)C[C@H]1O	-2%	/	/	7%
O=C1[C@@H]2[C@H]3C(=CC[C@@H]2C(=O)N1Cc1ccccc1)C1(OCCCO1)[C@H]1O[C@@H]1[C@H]3O	-9%[10 µM]	/	/	3%[10 µM]
Cc1ccc(Nc2nc(N/N=C/c3c[nH]c4ccccc34)nc(N3CCOCC3)n2)cc1	?	?	0%	11µM*
Cc1n[nH]c(=O)nc1N/N=C/c1ccc(O)c([N+](=O)[O-])c1	?	-26%	0%	11µM*
CCCn1c(=O)c(C(=O)NCCc2ccc(OC)c(OC)c2)c(O)c2ccccc21	?	/	0%	11µM*
O=C(Oc1ccccc1)N1CCC2(CC1)CCN(c1ccccn1)CC2	-14%	/	/	27%
CCCc1nc2ccccc2c(=O)n1-c1ccc(C(=O)OCC)cc1	5%	8%	0%	0%
CC1=C/C(=N\NC(=S)Nc2cccnc2)CC(C)(C)C1	3.2µM*	1.3µM*	?	1.8µM*
O=C(NNC(=S)Nc1ccc(F)cc1)C1CC1c1ccc(Cl)cc1 (stereo not drawn)	20µM*	4%	-2%	?
O=C(Nc1ccc(NC(=O)c2ccco2)c(Cl)c1)c1ccc2c(c1)OCCO2	?	-5%	1%	?
COc1ccc(Nc2nc(N)nc(CN3CCC(Cc4ccccc4)CC3)n2)cc1	?	-6%	-1%	11µM*
C/C(=N\NC(=O)c1ccccc1N)c1ccc(NC(=O)Cc2ccccc2)cc1	0%	/	0%	7%
CCOc1ccccc1NC(=O)Nc1cccc(S(N)(=O)=O)c1	14%	13%	-1%	0%
COc1ccc(OC)c(/C=C/c2ccc3cccc(O)c3n2)c1	4.5µM*	/	4%	2.5µM*
Cc1ccc(C(=O)O)cc1N1C(=O)c2cccc3c([N+](=O)[O-])ccc(c23)C1=O	6.3µM*	/	-1%	7.9µM*
COc1ccc(OC)c(-n2c(SCC(=O)NCc3ccco3)nnc2-c2c[nH]c3ccccc23)c1	0%	?	0%	13%
N#Cc1cccc(-c2nccc(NCc3cccnc3)n2)c1	-21%	/	/	?
CCOC(=O)Cc1cc(=O)[nH]c(Nc2nc3ccccc3o2)n1	16µM*	-19%[46.1 µM]	-1%	10µM*
On1onc2c3cc(-c4ccccc4)nc3ccc21	10µM*	13µM*	0%	7.9µM*
COc1ccc(/C=C2/SC(=S)N(CCC(=O)N3CCN(C)CC3)C2=O)cc1	19%	/	0%	10µM*
COc1cccc([C@@H]2Oc3ccc(Br)cc3C(=O)[C@H]2OC(=O)N[C@H]2CCCc3ccccc32)c1	-2%	/	/	-1%
O=C(CCc1ccccc1)N/N=C/c1cc(Br)ccc1O	-13%	2%	-2%	2%
Nc1nnc(COc2ccc(Br)cc2Br)s1	-6%	-3%[46.1 µM]	0%	3%
Cc1noc(C)c1-c1cncnc1NCc1ccccc1	-13%	/	/	25%
CCCCCCN1Cc2ccccc2C1	7%	-8%[46.1 µM]	0%	-9%
Cc1ccc(NC(=S)NC(C)CCc2ccccc2)cc1C (stereo not drawn)	6.3µM*	-25%	1%	4µM*
S=C(Nc1cccc(Cl)c1)Nc1ccccc1Oc1ccccc1	?	?	0%	10µM*
CCCc1c(C(=O)N/N=C/c2sccc2C)nnn1-c1nonc1N	5.6µM*	/	-1%	?
Cc1ccc([N+](=O)[O-])cc1N=Nc1c(-c2ccc([N+](=O)[O-])cc2)[nH]n(C(N)=S)c1=O	-11%	10µM*	0.71µM*	0.32µM*
O=C(NCCc1nc2ccccc2[nH]1)c1cc([N+](=O)[O-])cc([N+](=O)[O-])c1	-17%	27%	0%	?
